# Results filed as inconclusive are left out. Active and inactive are the calls of the source. Calls come from the whole dose curve; as a rule, active = well fitted curve in the direction sought with a large enough effect; inconclusive = small, poorly fitted or top-dose-only effect, or another doubt; inactive = no such curve, though single readings can be large or run the other way.
# Target: Thioredoxin reductase 1, cytoplasmic (Rattus norvegicus) (UniProt O89049)
# Assay: qHTS Assay for Substrates of Mammalian Selenoprotein Thioredoxin Reductase 1 (TrxR1) (AID 488772);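 note: a drop in NADPH fluorescence below the no-compound background marks a TrxR1 substrate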
# Details: purified TrxR1, NADPH consumption substrate assay; series mostly up to 57.1 µM
# Excerpt: The selenoprotein thioredoxin reductase (TrxR; EC 1.8.1.9) is a FAD containing homodimeric pyridine nucleotide-disulfide oxidoreductase with many cellular roles. Together with NADPH and its prime substrate thioredoxin (Trx), the enzyme forms the core of the Trx system. The mammalian Trx system exerts a wide spectrum of functions including redox regulation, antioxidant defense, regulation of transcription factors as well as support of cell growth and replication. Many of these functions involve the reduction of Trx, which may subsequently reduce a number of different substrates including ribonucleotide reductase, peroxiredoxins or NFkB. Mammalian TrxR itself also has a broad substrate specificity, reducing both protein and non-protein substrates, including low molecular weight compounds such as dehydroascorbate, lipoic acid, ubiquinone, and juglone. In addition, several drugs in clinical use for anticancer treatment are indeed known to target TrxR1.
# This BioAssay is a validation of an NADPH fluorescence-based, dual-purpose qHTS rTrxR1 assay designed to find potential inhibitors and substrates of rTrxR1. For this particular BioAssay, actives are potential substrates. See related BioAssay for inhibitors data deposition.
# Assay protocol: 2 uL of reagents (buffer in column 4 as negative control and 90 nM rTrxR1 in columns 1-3 and 5-48) were dispensed into Greiner black solid-bottom 1,536-well assay plates, followed by 1 uL of NADPH (400 uM final concentration) to each well. The plates were centrifuged at 1000 rpm for 15 seconds and subsequently incubated for 5 min at room temperature (~22 deg C) to allow for rTrxR1 reduction. Compounds (23 nL) were then transferred via Kalypsys pin tool equipped with 1536-pin array (10 nL slotted pins, V&P Scientific, San Diego, CA). In addition, a duplicate 2-fold serial dilution of the control compounds auranofin, a known gold-based TrxR1 inhibitor, and juglone (5-hydroxy-1,4-naphthoquinone), a natural TrxR1 substrate, were pin-transferred to columns 2 and 3, respectively. After incubation for 15 min at room temperature (~22 deg C), 1 uL of selenite (400 uM final concentration) were dispensed to each well. The plate was immediately transferred to a ViewLux high-throughput CCD imager (PerkinElmer), wherein kinetic measurements of NADPH fluorescence (Ex 340 nm, Em 450 nm) were acquired (8 minute kinetic read, see Table 1). Read 1 was utilized to assess the capacity of a compound to serve as an rTrxR1 substrate, i.e. a decrease in NADPH fluorescence compared to the no-compound background is an indication of a substrate behavior for that particular compound. For inhibitory activity of a compound, delta values, computed as the difference in fluorescence intensity between the first and last reads of an 8-minute time kinetic window, were used. All reagents were diluted in an assay buffer consisting of 50 mM Tris-HCl, pH 7.5, 2 mM EDTA, and 0.01% Tween-20.
# Throughout the screen, reagent bottle and all liquid lines were made light-tight to minimize reagent degradation. All screening operations were performed on a fully integrated robotic system (Kalypsys, San Diego, CA) containing one RX-130 and two RX-90 anthropomorphic robotic arms (Staubli, Duncan, SC). Library plates were screened starting from the lowest and proceeding to the highest concentration, and a 'double-pinning' step of the highest concentration was required to access higher concentrations of compounds. Vehicle-only plates, with DMSO being pin-transferred to the columns 5-48, were inserted uniformly at the beginning and the end of each library in order to monitor and record any shifts in the background, which can be affected by reagent dispensers or loss in enzyme activity over time. Screening data were corrected, normalized, and concentration-effect relationships were derived by using publicly-available curve fitting algorithms developed in-house (http://ncgc.nih.gov/pub/openhts).
# Sequence of Thioredoxin reductase 1, cytoplasmic (Rattus norvegicus) (O89049 whole entry, looked up): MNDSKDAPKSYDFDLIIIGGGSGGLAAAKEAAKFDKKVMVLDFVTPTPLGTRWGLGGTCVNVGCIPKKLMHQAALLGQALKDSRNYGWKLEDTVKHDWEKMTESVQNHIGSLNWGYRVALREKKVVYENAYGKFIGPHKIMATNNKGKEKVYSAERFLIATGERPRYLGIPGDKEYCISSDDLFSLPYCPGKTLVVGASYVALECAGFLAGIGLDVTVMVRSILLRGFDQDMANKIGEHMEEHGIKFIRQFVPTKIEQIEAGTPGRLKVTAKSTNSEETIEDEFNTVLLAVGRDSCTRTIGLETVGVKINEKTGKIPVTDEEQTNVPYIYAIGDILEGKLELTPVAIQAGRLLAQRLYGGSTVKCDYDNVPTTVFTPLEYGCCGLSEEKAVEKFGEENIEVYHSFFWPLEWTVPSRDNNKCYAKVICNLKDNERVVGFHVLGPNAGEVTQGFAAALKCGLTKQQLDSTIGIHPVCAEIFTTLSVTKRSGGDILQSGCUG
row,SMILES,outcome
1,c1ccc(C(NCCNC(c2ccccc2)c2ccccc2)c2ccccc2)cc1,inactive
2,NCC(O)c1ccc(O)c(O)c1 (stereo not given),inactive
3,O=C(O)CCC/C=C\C[C@@H]1[C@@H](/C=C/[C@H](O)C2Cc3ccccc3C2)[C@@H](F)C[C@@H]1O,inactive
4,Nc1ccc(CCNc2ncnc3c2ncn3C2OC(CO)C(O)C2O)cc1 (stereo not given),inactive
5,CCN1C(=O)C=CC1=O,inactive
6,CC(C)NC[C@H](O)COc1ccc(CC(N)=O)cc1,inactive
7,O[Si](CCCN1CCCCC1)(c1ccc(F)cc1)C1CCCCC1 (stereo not given),inactive
8,CCCOC(=O)c1c(-c2ccccc2)nc(CC)c(C(=O)SCC)c1CCC,inactive
9,O=c1[nH]c(=S)[nH]c(-c2ccccc2)c1Cc1c(O)ccc2ccccc12,inactive
10,CC1C(=O)N(C)C(=O)c2nc[nH]c21 (stereo not given),inactive
11,N[C@@H](CCCC(=O)O)C(=O)O,inactive
12,CC(C)(CO)Cc1cc(C(C)(C)C)c(O)c(C(C)(C)C)c1,inactive
13,COc1cc([C@@H]2c3cc4c(cc3[C@H](O)C3COC(=O)[C@@H]32)OCO4)cc(OC)c1OC (stereo not given in full),inactive
14,O=c1onc2cnc3ccccc3n12,inactive
15,Cc1cc2c(cc1Cl)N(C(=O)Nc1ccnc3ccccc13)CC2,inactive
16,CCCCCC[C@@H]([C@@H](C)O)n1cnc2c(N)ncnc21,inactive
17,COc1cc(/C=C(\C#N)C(=O)Nc2nnc(C(F)(F)F)s2)ccc1OCc1ccc(C(F)(F)F)cc1C(F)(F)F,inactive
18,O=c1[nH]c2cc(Cl)ccc2c(O)c1-c1ccc(Oc2ccccc2)cc1,inactive
19,CN1Cc2sccc2C(c2ccc(O)c(O)c2)C1 (stereo not given),inactive
20,Nc1ccc(-c2ccc3ccccc3n2)cc1,inactive

row,SMILES,outcome
1,Cc1nc2c(OCc3ccccc3)cccn2c1CC#N,inactive
2,CC(=O)C(C)=O,inactive
3,N#Cc1cc([N+](=O)[O-])c2sc(C(N)=O)[n+]([O-])c2c1,inactive
4,CN(C)CCCc1cc(C(=O)Nc2ccc(-c3ccncc3)cc2)ccc1O,inactive
5,O=C(N[C@@H](Cc1ccccc1)C(=O)CCl)OCc1ccccc1,inactive
6,O=C(O)/C=C/c1cnc[nH]1,inactive
7,CCn1c(=O)[nH]c2cc(Cl)c(Cl)cc21,inactive
8,O=c1[nH]ccc2c(O)cccc12,inactive
9,Nc1ncnc2c1c(-c1ccc(Oc3ccccc3)cc1)cn2C1CCCC1,inactive
10,Cc1cccc(C(=O)NCN2CCN(c3ccccc3C#N)CC2)c1,inactive
11,Clc1nccc2c1ccc1ccccc12,inactive
12,C#CCn1c(=O)c2c(ncn2C)n(C)c1=O,inactive
13,CNCCNS(=O)(=O)c1cccc2cnccc12,inactive
14,NC(=O)c1cc[n+](CC2=C(C(=O)O)N3C(=O)[C@@H](NC(=O)[C@@H](c4ccccc4)S(=O)(=O)[O-])[C@H]3SC2)cc1,inactive
15,CC(=O)N[C@@H](Cc1c[nH]c2ccccc12)C(=O)OCc1cc(C(F)(F)F)cc(C(F)(F)F)c1,inactive
16,O=C1OC(=O)C2C3CCC(O3)C12 (stereo not given),inactive
17,CC(C)C[C@H](NC(=O)C1OC1C(=O)O)C(=O)NCCCCN=C(N)N (stereo not given in full),inactive
18,Nc1nc2c(nc(Br)n2C2OC3COP(=O)(O)O[C@@H]3C2O)c(=O)[nH]1 (stereo not given in full),inactive
19,O=C(O)C1=CCNCC1,inactive
20,N#C/C(=C\c1ccc(O)c(O)c1)C(=O)NCCc1ccccc1,inactive
